Laboratory results taken from the supplement of paper PMC10127200.
Where a name gives a salt, the structure may show the parent alone.

How the values were obtained:
Assay in all cases: Euclidean distance of Cell Painting phenotypic profile (signed KS, 77 features) to DMSO centroid (dimensionless distance); 5 or 10 uM (library dependent); higher = stronger phenotypic change vs DMSO (phenoactivity)
Conditions in all cases: 48 h
[1] = tested on: 786-O
Outline: (§1)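 Phenoactivity is computed as Euclidean distance to the median vehicle profile. The profiles, drawn from 77 Harmony features scored as signed Kolmogorov-Smirnov statistics versus same-plate vehicle wells, were corrected for plate position, correlation-weighted and replicate-averaged at the top dose. Stained cells were imaged confocally at 20X (9 fields/well) after 48 h with library compounds at 10 or 5 uM, 0.1% DMSO final, in five cancer lines and a healthy fibroblast line.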

[2] = tested on: A549
Outline: as §1

[3] = tested on: DU145
Outline: as §1

[4] = tested on: FB
Outline: as §1

[5] = tested on: HEPG2
Outline: as §1

[6] = tested on: OVCAR4
Outline: as §1

Compound	Euclidean distance [1]	Euclidean distance [2]	Euclidean distance [3]	Euclidean distance [4]	Euclidean distance [5]	Euclidean distance [6]
Cn1ncc(Cl)c1-c1cc(C(=O)N[C@H](CN)Cc2ccc(F)c(F)c2)oc1Cl	3.04	2.27	3.3	3.69	2.27	2.44
CN(CCN1CCC(OC(=O)Nc2ccccc2-c2ccccc2)CC1)C(=O)c1ccc(CN2CCC(C(N)=O)CC2)cc1 [Revefenacin]	1.01	1.27	1.01	1.33	1.25	1.44
CNCC(=O)O [Sarcosine]	1.77	0.92	1.05	1.13	0.831	1.75
Cc1ccc(O)c([C@H](CCN(C(C)C)C(C)C)c2ccccc2)c1 [Tolterodine tartrate]	1.87	0.728	0.897	1.13	1.19	1.58
CC1(C)S[C@@H]2[C@H](NC(=O)Cc3ccccc3)C(=O)N2[C@H]1C(=O)O.CCN(CC)CCOC(=O)c1ccc(N)cc1 [Penicillin G Procaine]	0.821	0.676	0.97	1.38	0.466	1.24
Cc1[nH]cnc1CN1CCc2c(c3ccccc3n2C)C1=O [Alosetron Hydrochloride]	1.67	0.744	0.859	0.731	0.664	1.33
Cc1nc(N(C)C(=O)Cc2ccc(-c3ccccn3)cc2)sc1S(N)(=O)=O [Pritelivir (BAY 57-1293)]	0.793	0.531	1.07	0.872	0.577	0.834
O=C(Nc1ccccc1)N1CCN(c2nc(-c3ccccc3)ns2)CC1	0.718	0.932	0.9	1.03	1.34	1.08
C[C@]12CCC(=O)C=C1[C@@H]1C[C@@H]1[C@H]1[C@@H]3[C@@H]4C[C@@H]4[C@@]4(CCC(=O)O4)[C@@]3(C)CC[C@@H]12 [Drospirenone]	0.972	0.987	0.866	0.787	0.612	0.995
Oc1c(I)cc(I)c2cccnc12 [Diiodohydroxyquinoline]	1.24	1.68	0.746	1.01	0.677	1.2
OCc1c[nH]c2ccccc12 [Indole-3-carbinol]	1.05	1.17	0.838	0.767	0.598	1.05
O=C(c1ccc(OCCCc2c[nH]cn2)cc1)C1CC1 [Ciproxifan]	1.15	1.15	1.03	0.829	0.908	1.15
Cn1ncnc1[C@H]1c2n[nH]c(=O)c3cc(F)cc(c23)N[C@@H]1c1ccc(F)cc1	1.03	1.17	0.939	1.27	1.56	0.901
COc1cc2nc(N(C)CCCNC(=O)C3CCCO3)nc(N)c2cc1OC (centres undefined) [Alfuzosin HCl]	0.985	0.664	0.632	0.744	0.675	0.907
CN(Cc1ccc(C(C)(C)C)cc1)Cc1cccc2ccccc12 [Butenafine HCl]	0.641	0.57	0.938	0.74	0.375	1.15
CCc1cccc(CC)c1NC(=O)N1Cc2[nH]nc(NC(=O)c3ccc(N4CCN(C)CC4)cc3)c2C1	2.54	2.75	2.46	3.44	2.47	2.78
OCCn1cc(-c2ccc3c(c2)CC/C3=N\O)c(-c2ccncc2)n1	1.79	0.879	1.22	1.93	0.823	1.88
CC[C@@H]1/C=C(\C)C[C@H](C)C[C@H](OC)[C@H]2O[C@@](O)(C(=O)C(=O)N3CCCC[C@H]3C(=O)O[C@H](/C(C)=C/[C@@H]3CC[C@H](Cl)[C@H](OC)C3)[C@H](C)[C@@H](O)CC1=O)[C@H](C)C[C@@H]2OC [Pimecrolimus]	1.47	1.85	2.17	2.13	0.886	1.29
CCOC(=O)c1ccc(NC2CCCCC2)c(N)c1 [Ferrostatin-1 (Fer-1)]	0.915	1.54	1.71	1.18	0.921	1.09
CC(COc1ccccc1)N(CCCl)Cc1ccccc1 (centres undefined) [Phenoxybenzamine HCl]	1.48	0.892	1.06	0.978	0.778	1.55

Compound	Euclidean distance [1]	Euclidean distance [2]	Euclidean distance [3]	Euclidean distance [4]	Euclidean distance [5]	Euclidean distance [6]
CCCCCCCCCCCCC[N+](C)(C)Cc1ccccc1 [Benzalkonium chloride]	2.54	2.29	2.89	1.54	2.12	2.53
CC(C)(Oc1ccc(C2CC2(Cl)Cl)cc1)C(=O)O (centres undefined) [Ciprofibrate]	1.02	0.831	0.853	0.589	0.698	1.05
CNS(=O)(=O)C[C@H]1CC[C@H](N(C)c2[nH]cnc3nccc2-3)CC1	1.06	0.94	1.61	1.3	0.907	0.949
C=C1CC[C@H]2C(=C)CC[C@H]3C(=C)C(=O)O[C@@H]3[C@@H]12 [Dehydrocostus Lactone]	6.1	3.77	7.43	3.32	3.68	2.97
CN(C)[C@@H]1C(O)=C(C(N)=O)C(=O)[C@@]2(O)C(O)=C3C(=O)c4c(O)cccc4[C@@](C)(O)[C@H]3[C@H](O)[C@@H]12 [Oxytetracycline Dihydrate]	1.33	0.832	1.09	1.19	1.9	1.3
CCn1cc(C(=O)O)c(=O)c2ccc(C)nc21 [Nalidixic acid]	1.33	0.755	1.12	1.07	0.602	1.5
Cc1onc(-c2ccccc2Cl)c1C(=O)N[C@@H]1C(=O)N2[C@@H]1SC(C)(C)[C@@H]2C(=O)O [Cloxacillin Sodium]	0.711	0.744	0.6	0.941	1.02	1.39
COC(=O)[C@H](c1ccccc1Cl)N1CCc2sccc2C1 [Clopidogrel]	2.53	2.3	2.44	2.99	1.3	2.4
CC(=O)O[C@]1(C(C)=O)CC[C@H]2[C@@H]3C[C@H](C)C4=CC(=O)CC[C@]4(C)[C@H]3CC[C@@]21C [Medroxyprogesterone acetate]	1.02	1.4	1.65	1.31	1	1.06
CC[C@@H]1C(=O)OC[C@@H]1Cc1cncn1C [Pilocarpine HCl]	1.14	0.624	0.725	0.78	0.698	1.49
CC(C)CCN1c2nc(Nc3cc(F)c(O)c(F)c3)ncc2N(C)C(=O)C1C (centres undefined)	1.38	1.84	2.16	1.49	0.771	2.61
C=CC[N+]1([C@H]2C[C@H]3[C@@H]4CC[C@H]5C[C@H](O)[C@@H](N6CCOCC6)C[C@]5(C)[C@H]4CC[C@]3(C)[C@H]2OC(C)=O)CCCC1 [Rocuronium Bromide]	1.59	1.12	1.92	1.08	0.685	1.25
NCc1ccc(S(N)(=O)=O)cc1 [Mafenide hydrochloride]	1.35	0.84	0.784	0.654	0.629	1.46
C[C@@H]1CCO[C@H]2Cn3cc(C(=O)NCc4ccc(F)cc4F)c(=O)c(O)c3C(=O)N12 [Dolutegravir Sodium]	0.603	0.757	0.904	0.594	0.621	0.881
c1cc(CN2CCCNCCNCCCNCC2)ccc1CN1CCCNCCNCCCNCC1 [Plerixafor 8HCl (AMD3100 8HCl)]	1.37	1.38	0.691	1.5	0.69	1.7
O=c1cc(-c2ccc(O)c(O)c2)oc2cc(O)cc(O)c12 [Luteolin]	1.39	1.21	2.73	1.9	1.36	1.27
CC(C)(O/N=C(\C(=O)N[C@@H]1C(=O)N2C(C(=O)[O-])=C(C[n+]3ccccc3)CS[C@H]12)c1csc(N)n1)C(=O)O [Ceftazidime]	1.39	0.613	0.815	1.06	0.385	1.62
COc1ccc2cc1Oc1ccc(cc1)C[C@H]1c3cc(c(OC)cc3CCN1C)Oc1c(O)c(OC)cc3c1[C@H](C2)N(C)CC3 [Fangchinoline]	4.67	4.12	3.78	4.61	5.01	4.4
COCCNc1cc(NC(=O)N2CCCc3cc(CN4CCN(C)CC4=O)c(C=O)nc32)ncc1C#N	0.599	1.34	0.736	1.03	1.18	0.826
